Source: article PMC11006913

These sequences were tested against PRRX1 (Homo sapiens, UniProt P54821 80-166) (assay: PBM; 200 nM protein, PBS). Details: dsDNA, one strand shown.
PRRX1, sequence (P54821 80-166): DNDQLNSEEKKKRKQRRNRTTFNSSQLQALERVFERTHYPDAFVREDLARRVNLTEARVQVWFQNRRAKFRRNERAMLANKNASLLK

Sequence	binding signal
GAGGACCC	9.51 upbm affinity estimate (log intensity, higher = more binding, comparable within an allelic series)
GTCGGCGA	9.44 upbm affinity estimate (log intensity, higher = more binding, comparable within an allelic series)
GAGCACCC	9.01 upbm affinity estimate (log intensity, higher = more binding, comparable within an allelic series)

These sequences were tested against HOXB6 (Homo sapiens, UniProt P17509 132-218) (assay: PBM; 200 nM protein, PBS). Details: dsDNA, one strand shown.
HOXB6, sequence (P17509 132-218): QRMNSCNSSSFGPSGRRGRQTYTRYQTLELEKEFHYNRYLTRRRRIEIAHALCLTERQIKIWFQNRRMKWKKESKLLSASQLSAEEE

Sequence	binding signal
CCACCGGC	8.83 upbm affinity estimate (log intensity, higher = more binding, comparable within an allelic series)
CTTCCCGC	9.02 upbm affinity estimate (log intensity, higher = more binding, comparable within an allelic series)
CCTGCAGG	8.92 upbm affinity estimate (log intensity, higher = more binding, comparable within an allelic series)
CATCAATC	10.5 upbm affinity estimate (log intensity, higher = more binding, comparable within an allelic series)
